# In PubChem BioAssay (Tox21):
# Inconclusive results are not listed. A call without a number means that no potency is given here. Unmarked numbers belong to inactive results. Activity calls are given as the source filed them. Unless noted, calls follow the shape of the dose curve; as a rule, active = well fitted curve in the direction sought with a large enough effect in the repeat runs; inconclusive = weak or mixed curves; inactive = no such curve, though single readings can be large; an effect the other way counts as inactive or inconclusive.
# Legend:
# [1] = qHTS assay to identify small molecule antagonists of the thyroid receptor (TR) signaling pathway - cell viability counter screen (AID 743064); also: nearly all actives have a fitted effect of over 50% in size
# Method in brief: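 Fluorescence from CellTiter-Fluor, added after 23.5 h exposure at 37 °C, reported viability of GH3.TRE-Luc cells co-treated with compound and 1 nM T3. Measured in the same wells as the luciferase TR readout.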
# [2] = qHTS assay to identify small molecule antagonists of the thyroid receptor (TR) signaling pathway (AID 743065); also: series mostly up to about 70 µM; nearly all actives have a fitted effect of over 55% in size
# Method in brief: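 GH3.TRE-Luc rat pituitary cells carrying two TR response elements driving luciferase were plated for 4 h, given compound plus 1 nM T3 (final), and incubated 23.5 h at 37 C. ONE-Glo luminescence measured reporter inhibition; CellTiter-Fluor fluorescence tracked cytotoxicity.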
# [3] = test system: thyroid hormone receptor (rat, GH3 cells); experiment: qHTS assay to identify small molecule agonists of the thyroid receptor (TR) signaling pathway (AID 743066; calls by dose curve)
# [4] = biological target: Estrogen receptor (Homo sapiens) (UniProt P03372); experiment: qHTS assay to identify small molecule antagonists of the estrogen receptor alpha (ER-alpha) signaling pathway (AID 743069; active = well fitted curve in the direction sought with a large enough effect in the signal ratio in the repeat runs, not every such curve was filed as active; the % refers to the signal ratio)
# Method in brief: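 Estradiol-stimulated ER-alpha-UAS-bla HEK293 cells, 18 hr compound exposure at 37C. LiveBLAzer B/G substrate, 2 hr RT, fluorescence read.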
# [5] = qHTS assay to identify small molecule antagonists of the estrogen receptor alpha (ER-alpha) signaling pathway - cell viability counter screen (AID 743074; calls by dose curve;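 also: HEK293 cells carrying ER-alpha-UAS-bla reporter stimulated with 17beta-estradiol; nearly all actives have a fitted effect of over 45% in size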)
# [6] = biological target: Estrogen receptor (Homo sapiens) (UniProt P03372); experiment: qHTS assay to identify small molecule agonists of the estrogen receptor alpha (ER-alpha) signaling pathway (AID 743075; calls by dose curve;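 also: HEK293 GripTite cells with ER-alpha and UAS-driven beta-lactamase reporter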)
# [7] = biological target: Estrogen receptor (Homo sapiens) (UniProt P03372); experiment: qHTS assay to identify small molecule agonists of the estrogen receptor alpha (ER-alpha) signaling pathway using the BG1 cell line (AID 743079); also: nearly all actives have a fitted effect of over 20% in size; also: potency is read from the fitted curve at half-maximal effect
# [8] = qHTS assay to identify small molecule antagonists of the estrogen receptor alpha (ER-alpha) signaling pathway using the BG1 cell line (AID 743080; calls by dose curve;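 also: BG1 cells stimulated with 17beta-estradiol alongside compound; series mostly up to about 70 µM; nearly all actives have a fitted effect of over 25% in size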)
# Method in brief: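 Readout is ONE-Glo luminescence, taken 30 min at room temperature after reagent addition, preceded by a CellTiter-Fluor viability read; BG1-Luc-4E2 cells had received compound and 17beta-estradiol for 21.5 h at 37 C.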
# [9] = qHTS assay to identify small molecule antagonists of the estrogen receptor alpha (ER-alpha) signaling pathway using the BG1 cell line - cell viability counter screen (AID 743081);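 also: compound given together with 17beta-estradiol as the ER stimulus; series mostly up to about 70 µM; nearly all actives have a fitted effect of over 45% in size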
# Aromatase (Homo sapiens) = Aromatase (Homo sapiens) (UniProt P11511); experiment: qHTS assay to identify aromatase inhibitors (AID 743083); also: series mostly up to about 70 µM; nearly all actives have a fitted effect of over 55% in size
# [10] = qHTS assay to identify aromatase inhibitors - cell viability counter screen (AID 743084);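 also: cells stimulated with testosterone during compound exposure; nearly all actives have a fitted effect of over 55% in size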
# [11] = biological target: Aryl hydrocarbon receptor (Homo sapiens) (UniProt P35869); experiment: qHTS assay to identify small molecule that activate the aryl hydrocarbon receptor (AhR) signaling pathway (AID 743085);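 also: HG2L7.5c1 human HepG2 liver cells with stably integrated DRE-driven firefly reporter; series mostly up to about 70 µM; nearly all actives have a fitted effect of over 15% in size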
# Method in brief: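 Cell line HG2L7.5c1 (human hepatoma, 20× DRE-luc). Plated, 5 h 37C, compound/DMSO added, 24 h 37C. CellTiter-Fluor 30 min 37C → fluorescence; then ONE-Glo 30 min RT → luminescence.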
# [12] = qHTS assay to identify small molecule that activate the aryl hydrocarbon receptor (AhR) signaling pathway - cell viability counter screen (AID 743086);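 also: HepG2 liver cells carrying the AhR DRE luciferase reporter; series mostly up to about 70 µM; nearly all actives have a fitted effect of over 45% in size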
# Method in brief: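 HepG2-AhR-luc (HG2L7.5c1) cells, 4000/well, were preincubated 5 h at 37C, exposed to compound in qHTS format for 24 hr at 37C, then given CellTiter-Fluor for 30 min; viability was read as fluorescence in the reporter wells.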
# [13] = biological target: Peroxisome proliferator-activated receptor gamma (Homo sapiens) (UniProt P37231); experiment: qHTS assay to identify small molecule agonists of the peroxisome proliferator-activated receptor gamma (PPARg) signaling pathway (AID 743094; active = well fitted activation curve with a large enough effect in the signal ratio in the repeat runs, not every such curve was filed as active; the % refers to the signal ratio)
# Method in brief: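 Following 5 h plating at 37C, PPARg-bla HEK293H cells receive compound or DMSO for 17 h; fluorescence intensity is recorded after LiveBLAzer B/G loading for 1 h at room temperature.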
# [14] = biological target: Peroxisome proliferator-activated receptor gamma (Homo sapiens) (UniProt P37231); experiment: qHTS assay to identify small molecule antagonists of the peroxisome proliferator-activated receptor gamma (PPARg) signaling pathway (AID 743191; calls by dose curve; also: series mostly up to about 63 µM; nearly all actives have a fitted effect of over 30% in size)
# Method in brief: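 GeneBLAzer PPARg UAS-bla HEK293H cells carrying a UAS-driven beta-lactamase reporter were plated at 3000 cells/well, preincubated 5 h at 37C, then given compound for 17 h at 37C; LiveBLAzer B/G FRET substrate was read after 1 h at room temperature.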
# [15] = qHTS assay to identify small molecule antagonists of the peroxisome proliferator-activated receptor gamma (PPARg) signaling pathway - cell viability counter screen (AID 743194); also: nearly all actives have a fitted effect of over 55% in size
# Method in brief: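 PPARg-UAS-bla HEK293H cells were plated, rested 5 h at 37 C, then treated with compounds plus rosiglitazone (50 nM final) for 17 h at 37 C; viability was then read by CellTiter-Glo luminescence after 30 min at room temperature.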
# [16] = qHTS assay for small molecule agonists of the antioxidant response element (ARE) signaling pathway (AID 743202; active = well fitted activation curve with a large enough effect in the signal ratio in the repeat runs, not every such curve was filed as active; the % refers to the signal ratio)
# Method in brief: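 Compounds delivered in DMSO to ARE-bla HepG2 cells (2,000 cells/well, pre-incubated 5 h) and left 16 h at 37 C. LiveBLAzer B/G FRET substrate then added for 2 h at RT before fluorescence reading.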
# [17] = qHTS assay for small molecule agonists of the antioxidant response element (ARE) signaling pathway - cell viability counter screen (AID 743203; calls by dose curve; also: nearly all actives have a fitted effect of over 55% in size)
# Method in brief: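 Compounds in DMSO were pinned onto ARE-bla HepG2 cells plated 5 hrs earlier at 2,000 cells/well. Sixteen hours later at 37C/5% CO2, CellTiter-Glo was added and luminescence measured after 30 min at room temperature.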
# [18] = qHTS assay for small molecule activators of the heat shock response signaling pathway - cell viability counter screen (AID 743209); also: nearly all actives have a fitted effect of over 50% in size
# Method in brief: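 Counter screen for cytotoxicity in HeLa HSE-bla reporter cells. Treatment was 5 h at 37 C; viability was detected by luminescent ATP assay (CellTiter-Glo) in the same wells as the beta-lactamase read.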
# [19] = qHTS assay for small molecule activators of the heat shock response signaling pathway (AID 743210; active = well fitted activation curve with a large enough effect in the signal ratio in the repeat runs, with a control signal flat, not every such curve was filed as active; the % refers to the signal ratio;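 also: HeLa cells with beta-lactamase reporter driven by heat shock elements; series mostly up to about 63 µM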)
# Method in brief: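 Reporter gene assay: HeLa cells stably bearing an HSE-bla construct, compound treatment 5 h at 37 C, LiveBLAzer substrate 2.5 h at RT, fluorescence intensity.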
# Aryl hydrocarbon receptor (Homo sapiens), sequence (P35869 whole entry, looked up): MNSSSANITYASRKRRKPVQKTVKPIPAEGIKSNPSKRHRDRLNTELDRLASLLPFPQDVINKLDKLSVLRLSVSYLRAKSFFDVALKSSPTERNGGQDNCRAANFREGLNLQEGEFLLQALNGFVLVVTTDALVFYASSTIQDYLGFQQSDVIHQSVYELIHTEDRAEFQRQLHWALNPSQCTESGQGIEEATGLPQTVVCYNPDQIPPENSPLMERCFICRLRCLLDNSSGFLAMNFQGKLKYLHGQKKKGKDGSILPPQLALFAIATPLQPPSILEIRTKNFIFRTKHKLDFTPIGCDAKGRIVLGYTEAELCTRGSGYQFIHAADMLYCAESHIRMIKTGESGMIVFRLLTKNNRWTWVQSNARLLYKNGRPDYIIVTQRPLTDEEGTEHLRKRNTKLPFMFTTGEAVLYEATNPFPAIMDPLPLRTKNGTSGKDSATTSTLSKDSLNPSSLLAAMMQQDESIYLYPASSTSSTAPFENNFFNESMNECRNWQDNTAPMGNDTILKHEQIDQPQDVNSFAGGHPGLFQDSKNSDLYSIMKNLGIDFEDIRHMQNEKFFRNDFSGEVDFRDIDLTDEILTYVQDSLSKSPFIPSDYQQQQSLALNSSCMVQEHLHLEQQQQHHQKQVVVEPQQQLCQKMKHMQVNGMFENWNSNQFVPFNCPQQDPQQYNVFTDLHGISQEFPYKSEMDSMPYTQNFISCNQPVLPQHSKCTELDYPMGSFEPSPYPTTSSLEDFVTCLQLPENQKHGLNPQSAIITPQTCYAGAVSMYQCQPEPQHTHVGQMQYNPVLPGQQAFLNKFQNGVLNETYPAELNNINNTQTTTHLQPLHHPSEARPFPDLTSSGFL
# Aromatase (Homo sapiens), sequence (P11511 whole entry, looked up): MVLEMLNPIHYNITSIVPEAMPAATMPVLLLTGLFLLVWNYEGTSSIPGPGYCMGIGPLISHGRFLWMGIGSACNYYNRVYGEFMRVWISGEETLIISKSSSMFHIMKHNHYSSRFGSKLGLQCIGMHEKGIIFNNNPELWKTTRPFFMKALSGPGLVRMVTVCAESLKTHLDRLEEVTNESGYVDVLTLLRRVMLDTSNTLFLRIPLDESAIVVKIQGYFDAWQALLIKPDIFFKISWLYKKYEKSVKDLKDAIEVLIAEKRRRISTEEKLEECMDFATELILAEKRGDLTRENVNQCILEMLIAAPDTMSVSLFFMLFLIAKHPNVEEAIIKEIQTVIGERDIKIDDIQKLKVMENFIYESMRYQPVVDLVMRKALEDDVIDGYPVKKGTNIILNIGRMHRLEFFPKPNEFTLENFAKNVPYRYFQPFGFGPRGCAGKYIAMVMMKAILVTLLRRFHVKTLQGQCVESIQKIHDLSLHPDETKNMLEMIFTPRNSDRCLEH
# Peroxisome proliferator-activated receptor gamma (Homo sapiens), sequence (P37231 whole entry, looked up): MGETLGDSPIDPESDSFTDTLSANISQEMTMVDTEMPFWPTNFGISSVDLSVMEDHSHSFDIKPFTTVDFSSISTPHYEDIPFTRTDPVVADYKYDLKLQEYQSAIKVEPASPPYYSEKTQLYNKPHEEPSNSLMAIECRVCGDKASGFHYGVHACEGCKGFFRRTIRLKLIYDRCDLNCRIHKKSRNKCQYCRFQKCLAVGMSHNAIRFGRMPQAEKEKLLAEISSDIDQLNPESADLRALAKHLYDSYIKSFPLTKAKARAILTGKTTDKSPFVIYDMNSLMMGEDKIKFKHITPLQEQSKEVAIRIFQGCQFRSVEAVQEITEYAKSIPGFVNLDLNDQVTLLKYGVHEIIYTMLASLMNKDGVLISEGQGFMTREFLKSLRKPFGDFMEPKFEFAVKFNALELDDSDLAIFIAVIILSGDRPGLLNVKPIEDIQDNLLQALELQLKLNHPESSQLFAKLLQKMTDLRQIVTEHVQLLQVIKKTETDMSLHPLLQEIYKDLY
# Estrogen receptor (Homo sapiens), sequence (P03372 whole entry, looked up): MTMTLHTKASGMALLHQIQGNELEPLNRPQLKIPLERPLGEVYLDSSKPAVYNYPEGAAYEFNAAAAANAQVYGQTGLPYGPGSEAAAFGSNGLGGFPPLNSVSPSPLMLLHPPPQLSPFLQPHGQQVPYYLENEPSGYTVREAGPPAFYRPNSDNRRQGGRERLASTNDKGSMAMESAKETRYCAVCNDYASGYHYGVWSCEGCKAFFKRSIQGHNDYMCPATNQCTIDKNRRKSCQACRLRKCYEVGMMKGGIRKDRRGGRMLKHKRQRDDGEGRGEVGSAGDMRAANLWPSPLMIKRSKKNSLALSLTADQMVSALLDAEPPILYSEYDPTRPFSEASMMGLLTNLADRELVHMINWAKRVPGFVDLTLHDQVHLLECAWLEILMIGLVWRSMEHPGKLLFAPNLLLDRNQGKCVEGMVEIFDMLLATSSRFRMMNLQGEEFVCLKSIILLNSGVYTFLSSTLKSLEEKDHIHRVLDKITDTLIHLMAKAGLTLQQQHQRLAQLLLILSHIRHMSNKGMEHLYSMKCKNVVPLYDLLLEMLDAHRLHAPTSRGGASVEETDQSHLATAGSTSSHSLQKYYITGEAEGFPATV
SMILES,Potency [1],Potency [2],Potency [3],Potency [4],Potency [5],Potency [6],Potency [7],outcome [8],outcome [9],outcome (Aromatase (Homo sapiens)),Potency [10],Potency [11],Potency [12],outcome [13],Potency [14],outcome [15],Potency [16],outcome [17],outcome [18],outcome [19]
CC1=CC[C@H](CC=O)C1(C)C,inactive,inactive,inactive,inactive,inactive,inactive,inactive,inactive,inactive,inactive,inactive,inactive,inactive,inactive,inactive,inactive,inactive,inactive,inactive,inactive
C=C[Si](C)(C)O[Si](C)(C)C=C,inactive,inactive,inactive,inactive,inactive,inactive,inactive,inactive,inactive,inactive,inactive,inactive,inactive,inactive,inactive,inactive,inactive,inactive,inactive,inactive
CCCCCCCCCCCCC1CO1 (stereo not given),inactive,inactive,inactive,inactive,inactive,inactive,inactive,inactive,inactive,inactive,inactive,inactive,inactive,inactive,inactive,inactive,inactive,inactive,inactive,inactive
C=CC(C)(O)CC/C=C(\C)CC (stereo not given),inactive,inactive,inactive,inactive,inactive,inactive,inactive,inactive,inactive,inactive,inactive,inactive,inactive,inactive,inactive,inactive,inactive,inactive,inactive,inactive
CC(C)CCO,inactive,inactive,inactive,inactive,inactive,inactive,inactive,inactive,inactive,inactive,inactive,inactive,inactive,inactive,inactive,inactive,inactive,inactive,inactive,inactive
O=C(Oc1ccccc1C(=O)O)c1ccccc1O,inactive,inactive,inactive,inactive,inactive,inactive,26.6 µM (active),inactive,inactive,inactive,inactive,inactive,inactive,inactive,inactive,inactive,inactive,inactive,inactive,inactive
Nc1ccc(S(=O)(=O)NC(=O)c2ccccc2)cc1,inactive,inactive,inactive,inactive,inactive,inactive,inactive,inactive,inactive,inactive,inactive,inactive,inactive,inactive,inactive,inactive,,inactive,inactive,
CCCCOC(=O)C(C)OC(=O)CCC (stereo not given),inactive,inactive,inactive,inactive,inactive,inactive,inactive,inactive,inactive,inactive,inactive,inactive,inactive,inactive,,inactive,inactive,inactive,inactive,inactive
CCCOCCOCCOCCO,inactive,inactive,inactive,inactive,inactive,inactive,inactive,inactive,inactive,inactive,inactive,inactive,inactive,inactive,inactive,,inactive,inactive,inactive,inactive
CCCCC(=O)N(C)C,inactive,inactive,inactive,inactive,inactive,inactive,inactive,inactive,inactive,inactive,inactive,inactive,,inactive,,inactive,inactive,inactive,inactive,inactive
CCCCCC(=O)OCC,inactive,inactive,inactive,inactive,inactive,inactive,inactive,inactive,inactive,inactive,inactive,inactive,,inactive,inactive,inactive,,inactive,inactive,inactive
CCOC(=O)C(C)(C)C,inactive,inactive,inactive,inactive,inactive,inactive,inactive,inactive,inactive,inactive,inactive,inactive,inactive,inactive,,inactive,inactive,,inactive,inactive
O=C(O)/C=C/c1ccccc1,inactive,inactive,inactive,inactive,inactive,inactive,inactive,inactive,inactive,inactive,inactive,inactive,inactive,inactive,,inactive,inactive,inactive,inactive,
CCN(Cc1cccc(S(=O)(=O)O)c1)c1ccccc1,inactive,inactive,inactive,inactive,inactive,inactive,inactive,inactive,inactive,inactive,inactive,inactive,inactive,inactive,,inactive,inactive,inactive,inactive,inactive
CC(C)C(=O)c1ccccc1,inactive,inactive,inactive,inactive,inactive,inactive,inactive,inactive,inactive,inactive,inactive,inactive,,inactive,inactive,inactive,inactive,inactive,inactive,
